HT1080 IDH1KD tx: toxicity to HT-1080 IDH1 knockdown cells (counter line); 360,000 compounds, 2% hits; HT-1080 IDH1 knockdown viability, ATP luminescence, 48 h; AID 686971; Potency, µM (titrated, usually from 46.1 µM), inactives show top-dose activity, negative = toxicity, actives largely listed as cytotoxic;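 note: potency is the fitted concentration of half-maximal effect; 0% = DMSO wells and -100% = cell-free medium wells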
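Cytotoxicity counter-line: IDH1KD HT-1080, 48 h, CellTiter-Glo. Curves classed by r2, magnitude and activity.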
KB-V1 MDR tox: kills drug-selected multidrug resistant KB-V1 cells; 400,000 compounds, 3.4% hits; KB-V1 MDR cells viability, CellTiter-Glo, 72 h; Potency, µM (series often up to 46.1 µM), usual class: cytotoxic; AID 1347076; note: potency is the fitted concentration of half-maximal effect; nearly all actives have a fitted effect of over 60% in size
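In this primary screen, KB-V1 cells overexpressing P-gp are incubated with library compounds (lowest to highest concentration) for 72 h at 37 degrees C before a luminescent ATP viability read.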
KB-3-1 cytotox: KB-3-1 parental cell cytotoxicity | KB-3-1 viability, CellTiter-Glo ATP luminescence, 72 h | Potency, µM (titrated, usually from 46.1 µM), hits mostly cytotoxic | 400,000 compounds, 1.4% hits | AID 1347075; note: potency is the fitted concentration of half-maximal effect; nearly all actives have a fitted effect of over 60% in size
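Cytotoxicity measured as CellTiter-Glo luminescence after 72 h at 37 C. Compound titrations were pinned onto drug-naive KB-3-1 parental adenocarcinoma cells grown in DMEM with 10% FBS, and normalized data fitted to concentration-response curves.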
IL1B secr inh: inflammasome signaling inhibition, IL-1 beta readout; THP-1 LPS/ATP IL-1B secretion, AlphaLISA, 16 h; stronger effect = lower value; activity change, % at 57.5 µM; 360,000 compounds, 4.7% hits; in the data active = activity change below about -50%; inconclusive = mostly about -30% to -49%
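Secreted IL-1B measured by AlphaLISA bead assay after 16 h compound exposure of THP-1 cells; compounds (final up to 57.5 uM) added 1 h before LPS (250 ng/mL) and ATP (1.25 mM) stimulation; lower signal means less secretion.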
HT1080-NT tox: kills 2HG-producing HT-1080-NT fibrosarcoma cells; HT-1080-NT fibrosarcoma viability, CellTiter-Glo ATP luminescence, 48 h; Potency, µM (doses to about 46.1 µM), inactives show at the highest dose activity, negative = less viability, usual class: cytotoxic; 360,000 compounds, 1.6% hits; AID 686970;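 note: NT is the 2HG producing partner of a matched IDH1 knockdown line; potency is the fitted concentration of half-maximal effect; 0% = DMSO-treated cells and -100% = media-only wells without cells; nearly all actives have a fitted effect of over 55% in size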
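Read-out is CellTiter-Glo luminescence after 10 minutes at room temperature, following 48 hours' compound treatment of HT-1080-NT cells (750 cells/well, RPMI, 5% FBS, 37 degrees C).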
* = called active by the depositor; i = inactive; u = inconclusive; x = not tested or not shown; [ ] = dose if it differs, or a comment. This is a sample that favours compounds with a hit; in the whole collection about 8.8% have one here. Unless noted, calls come from the whole dose curve; as a rule, active = well fitted curve in the direction sought with a large enough effect; inconclusive = small, poorly fitted or top-dose-only effect, or another doubt; inactive = no such curve, though single readings can be large; an effect the other way counts as inactive or inconclusive. Unless noted, % is set by controls: 0 for no effect and ±100 for the full control effect.

SMILES | HT1080 IDH1KD tx | KB-V1 MDR tox | KB-3-1 cytotox | IL1B secr inh | HT1080-NT tox
O=C(NCCOc1nc(N2CCCCC2)nc(N2CCOCC2)n1)Nc1ccccc1 | 4% | i | i | u | -1%
Cc1ccc(NC(=O)[C@H](Cc2c[nH]c3ccccc23)NC(=O)[C@@H]2Cc3ccccc3CN2)c(C)c1 | u | u | 1.8µM* | -4 | u
Cc1c(-c2ccc(Br)cc2)nc2ccccn12 | -20% | 21µM* | i | -81* | u
CCc1ccc(OC(C)C(=O)N2CCC(c3nc4ccccc4s3)CC2)cc1 (stereo not given) | x | 15µM* | u | x | x
COc1ccccc1C(CNC(=O)c1cccc(S(=O)(=O)N2CCCc3ccccc32)c1)N(C)C (stereo not given) | -6% | 5.8µM* | i | u | -20%
O=C(CSc1n[nH]c(-c2ccccc2O)n1)N1CCCc2ccccc21 | 16µM* | u | u | 36 | u
O=C(COc1ccc([N+](=O)[O-])cc1)N/N=C/c1cc([N+](=O)[O-])ccc1N1CCOCC1 | -1% | 16µM* | i | u | -6%
COc1ccc(-c2ccc3c(c2)O[C@H](CN(C)C(=O)Nc2ccccc2F)[C@@H](C)CN([C@H](C)CO)S3(=O)=O)cc1 | -23% | 12µM* | u | 12 | -16%
COc1ccc(/C=C/C(=O)N[C@H](C(=O)O)C(C)C)cc1 | 17% | i | i | 3 | 12%
COc1ccc(C(=O)OCC(=O)NCC2CCCO2)cc1S(=O)(=O)N1CCCc2ccccc21 (stereo not given) | -8% | i | i | 80 | -4%
COC(=O)c1cccc(S(=O)(=O)N2CCC(c3nc4ccccc4o3)CC2)c1 | -1% | i | i | 51 | -3%
CCCCN1CC2=C(C1=O)C(c1ccc(O)cc1)NC(=O)N2C (stereo not given) | 6% | i | i | 15 | 2%
O=C(Nc1cccc(S(=O)(=O)N2CCOCC2)c1)c1ccc2c(=O)n3c(nc2c1)CCCCC3 | -25% | u | i | -86* | u
CCOP(=O)(OCC)c1nc(-c2cccc3ccccc23)oc1N1CCOCC1 | -13% | u | i | -73* | -11%
CCOC(=O)CSC1=NC(=O)/C(=C\c2ccc(OC(C)=O)cc2)S1 | u | u | u | -62* | u
CCOc1ccc(N(Cc2ccc(C(=O)O)cc2)S(=O)(=O)c2ccc(C)cc2)cc1 | 7.3µM* | u | u | 7 | u
C[C@@H]1CN([C@@H](C)CO)S(=O)(=O)c2ccc(Br)cc2O[C@H]1CN(C)Cc1ccc(-c2ccccc2)cc1 | 21µM* | i | u | -28 | u
O=S(=O)(/N=C(/Nc1ccccn1)c1ccc(Cl)cc1)c1ccc(Cl)cc1 | 23% | u | i | -1 | 16%
COc1cc(COCC(O)CN2CCN(CCN3C(=O)c4cccc5cccc(c45)C3=O)CC2)cc(OC)c1OC (stereo not given) | -22% | i | i | u | -20%
COc1ccc(SC[C@H](Cc2ccccc2)N2CC[C@@H](C)CCC2=O)cc1 | -21% | u | i | -6 | -3%
CCC(C(=O)O)n1c2ccccc2c2cn[nH]c(=O)c21 (stereo not given) | -2% | i | i | 16 | 0%
CN1CCN(c2ccc([N+](=O)[O-])cc2NC(=O)c2cccs2)CC1 | -22% | x | x | -24 | -24%
N#CC1(NC(=O)COc2ccccc2[N+](=O)[O-])CCCCC1 | 2% | i | i | 57 | 13%
COCCNC(=O)C1CCCN(C(=O)c2sc(-c3ccccc3)nc2C)CC1 (stereo not given) | 12% | i | i | -2 | 3%
CN(C)N1C(N)=C(C#N)C(c2ccccc2)C2=C1CC(C)(C)CC2=O (stereo not given) | 20% | i | i | -11 | 7%
SMILES | HT1080 IDH1KD tx | KB-V1 MDR tox | KB-3-1 cytotox | IL1B secr inh | HT1080-NT tox
COc1cc(-c2nc(-c3ccc(NC(=O)c4ccc5c(c4)OCO5)cc3)no2)cc(OC)c1OC | 5.2µM* | i | i | u | 4.6µM*
O=C(Nc1cccc(Br)c1)Nc1nc2c(s1)CCCCCC2 | x | u | i | x | x
O=S(=O)(c1ccccc1)c1nc(-c2ccccc2F)oc1N1CCOCC1 | x | u | i | x | x
C(=C\c1ccnc2ccccc12)/c1cccnc1 | x | i | i | x | x
O=C(Cc1ccc(Br)cc1)NC1CCN(Cc2ccccc2)CC1 | -23% | 18µM* | u | u | -1%
CN(C)CCCN(C(=O)c1ccc2c(c1)CCCC2)c1nc2cc3c(cc2s1)OCO3 | u | i | u | -86* | 18µM*
C(=N\Nc1ncnc2nc[nH]c12)/c1cccs1 | -4% | i | i | -74* | -8%
CN(c1ccccc1)S(=O)(=O)c1cccc(C(=O)NNC(=O)c2ccccc2)c1 | -21% | 15µM* | 21µM* | 14 | -11%
C[C@H]1c2cccc(O)c2C(O)=C2C(=O)[C@]3(O)C(O)=C(C(N)=O)C(=O)[C@@H](N(C)C)C3[C@@H](O)C21 (stereo not given in full) | 23µM* | i | i | 7 | u
CC(C)(C)OC(=O)N1CCN(C(=O)Nc2ccc3c(c2)OCCO3)CC1 | 1% | u | i | -1 | 7%
COc1ccccc1CNc1nc(-c2ccccc2CO)c2sccc2n1 | -22% | i | i | -27 | -16%
O=C(NC1CCN(Cc2ccccc2)CC1)c1ccccc1 | -1% | i | i | -3 | 12%
Cc1ccc(OCC(=O)Nc2cccc(-c3nnc(-c4ccccc4)o3)c2)cc1 | 18% | 2.3µM* | i | -4 | 0%
O=C(Nc1ccc2oc(-c3cccc4c(Br)cccc34)nc2c1)c1ccc(F)cc1 | x | i | i | x | x
CC[C@]12c3[nH]c4ccccc4c3CCN1C(=O)C(CC(=O)NC/C=C(\C)CCC=C(C)C)C[C@@H]2C(=O)N1CCN(C(=O)c2ccco2)CC1 (stereo not given in full) | u | i | i | -53* | -30%
CC(=O)N1CCN(c2nc(-c3ccco3)c3c(c2C#N)CC(C)(C)SC3)CC1 | -1% | i | i | u | -1%
Cc1ccc(NN2C(=O)C=C(c3ccc(Cl)cc3)C2=O)cc1 | u | 12µM* | u | -103* | u
C=CCN=C1S/C(=C\N(C)C)C(=O)N1S(=O)(=O)c1ccc(C)cc1 | -4% | i | i | 13 | 1%
COc1ccccc1NC(=O)c1cc2cc(Br)ccc2cc1O | u | u | 18µM* | u | u
CN1CCN(Cc2cccc(Oc3ccccc3)c2)CC1 | 0%[9.24 µM] | i | i | -53* | 12%
NC1CCc2ccccc21 (stereo not given) | x | i | u | x | x
CN(C)c1ccc(/C=N/NC(=O)CCc2nc3ccccc3[nH]2)cc1 | 0% | i | i | -22 | -3%

Source: PubChem BioAssay (National Center for Advancing Translational Sciences (NCATS))
